Screening results: PubChem BioAssay, several laboratories
Mtb hypoxia inh – reduces hypoxia-regulated biosensor signal in M. tuberculosis. M. tuberculosis hypoxia-regulated fluorescent reporter, fluorescence. fluorescence inhibition, % (concentration not given with the values). 300,000 compounds, 0.1% hits; in the data active means fluorescence inhibition mostly above about 23%, no sharp cut-off; inactive means mostly below about 17%
RecA splice inh – blocks M. tuberculosis RecA intein splicing; inhibition, % (no concentration beside the values); cell-free RecA intein splicing, fluorescence; 290,000 compounds, 0.75% hits; in the data active means inhibition above about 30%; inconclusive means no clear call, values can overlap the other calls;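 further: 0% = vehicle wells and 100% = reference inhibitor control wells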
FadD28 FP inh – blocks FadD28 binding to the bisubstrate probe | inhibition, % at 12.5 µM | AID 588549 | 360,000 compounds, 0.22% hits | fluorescence polarization; in the data active means inhibition above about 8.5%, passing the limit was not always enough; inconclusive means no clear call, values can overlap the other calls
UGM FP inh – blocks M. tuberculosis UGM enzyme; AID 504406; 320,000 compounds, 0.06% hits; inhibition, % at 10 µM; purified UGM, fluorescence polarization probe displacement; P9WIQ1; in the data active means inhibition above about 10%, passing the limit was not always enough; inconclusive means no clear call, values can overlap the other calls
Target sequence (P9WIQ1 whole entry, looked up): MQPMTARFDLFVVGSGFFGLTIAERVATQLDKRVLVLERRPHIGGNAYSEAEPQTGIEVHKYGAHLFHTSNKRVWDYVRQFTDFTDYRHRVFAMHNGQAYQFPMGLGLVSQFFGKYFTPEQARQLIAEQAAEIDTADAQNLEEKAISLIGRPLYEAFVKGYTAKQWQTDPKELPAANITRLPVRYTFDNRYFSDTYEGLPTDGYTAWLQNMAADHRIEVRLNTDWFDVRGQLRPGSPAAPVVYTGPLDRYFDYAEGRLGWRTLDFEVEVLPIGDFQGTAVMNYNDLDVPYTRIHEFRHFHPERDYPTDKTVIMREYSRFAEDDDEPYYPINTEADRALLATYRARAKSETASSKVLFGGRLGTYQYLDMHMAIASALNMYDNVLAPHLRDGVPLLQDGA
Mtb bLac sens – beta-lactam sensitization of Mtb H37Rv | 330,000 compounds, 0.27% hits | AID 434955 | inhibition, % at 25 µM | M. tuberculosis H37Rv growth with meropenem, percent inhibition; call rule not given here;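 further: growth measured after seven days incubation then overnight dye step; 0% = bacteria only wells and 100% = bacteria with antibiotic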
Rv3671c protease – inhibits the M. tuberculosis serine protease Rv3671c. inhibition, % at 5.96 µM. AID 2606. P9WHR9. 320,000 compounds, 0.048% hits; in the data active means inhibition above about 38%;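 further: extracellular domain of Rv3671c used as enzyme; 0% = enzyme with DMSO and 100% = no enzyme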
Active calls of the source: *; u = inconclusive; x = no result given. In the library only some 0.92% were active in any assay of this set; here they are far more common.

SMILES | Mtb hypoxia inh | RecA splice inh | FadD28 FP inh | UGM FP inh | Mtb bLac sens | Rv3671c protease
CC(=O)NC1C(=O)N(CCN2CCOCC2)c2ccc(F)cc21 (stereo not drawn) | 11.7 | 40.9* | 0.2 | -3.2 | 4.2 | x
O=C(CCCN1C(=O)/C(=C\c2cccs2)SC1=S)Nc1ccc(O)cc1C(=O)O | -3.7 | 31.6* | 3.5 | 2.2 | 8.7 | -10.0
CN(C)c1ccc2nc3c(=O)[nH]c(=O)nc-3n(CC(O)C(O)C(O)CO)c2c1 (stereo not drawn) | x | 4.7 | -8.6 | 61.0* | 12.9 | -392.1
COc1ccc2[nH]c(=O)c(CN(Cc3nnnn3Cc3ccco3)C3CCCCC3)cc2c1 | 8.8 | 13.0 | -0.2 | 0.0 | -10.2 | -2.6
COc1ccc(CN2C(=O)C(Cc3ccccc3)Nc3ncnc(N4CCOCC4)c32)cc1 (stereo not drawn) | -5.8 | 0.5 | 0.1 | -0.5 | -6.2 | -12.6
CC(=O)Oc1cc2c(cc1Cl)C1(CC(c3ccccc3Cl)O2)CC(C)(C)NC(=S)N1 (stereo not drawn) | x | 44.7* | -6.8 | -1.0 | 74.4 | 17.6
COc1cccc(-n2nnnc2SCC(=O)Nc2ccccc2OC)c1 | 0.9 | -1.4 | -0.5 | -1.0 | -3.4 | -2.1
O=C(N/N=C/c1c(O)n(Cc2ccc(F)cc2)c(=O)[nH]c1=O)c1ccccc1O | 4.8 | 31.6* | 18.5* | 1.3 | 4.5 | -30.6
Cc1cccc(C(=O)Oc2ccc(/C=N/NC(=O)c3ccc(O)cc3)cc2)c1 | x | -1.2 | -0.2 | 1.4 | 9.1 | x
O=C(CCCOc1ccc(Cl)cc1)Nc1cccc(C(=O)O)c1 | 1.7 | 5.3 | -1.5 | 2.9 | -0.9 | -2.8
Cc1cccc(N2C(=O)N3[C@@H]4c5ccccc5OC[C@@H]4[C@@H](c4ccccc4)[C@@]3(C)C2=O)c1 | -1.0 | 2.3 | -1.7 | 1.4 | -10.0 | 3.6
O=C(N/N=C/c1cn(Cc2cccc(F)c2)c2ccccc12)c1cc(O)cc(O)c1 | x | 4.2 | 17.0* | -1.2 | 1.7 | x
CCCCOC(=O)Nc1nnc(CCc2ccccc2)s1 | 10.6 | -1.0 | -3.2 | 1.1 | -2.3 | -7.8
Cn1ncc(Br)c1C(=O)NC1CCCCC1 | -6.0 | x | -2.3 | 1.2 | 5.7 | -0.5
O=c1cc(Nc2cccc(Br)c2)[nH]c(=O)[nH]1 | 14.3 | 1.6 | -2.2 | -0.1 | 0.0 | -2.4
Cn1c(=NNC(=O)c2cccc(OC(F)F)c2)sc2ccccc21 | 17.6 | x | x | x | x | x
CCCCN1C(=O)C(NC(C)=O)c2cc(Br)ccc21 (stereo not drawn) | x | -3.7 | -1.8 | -2.6 | -4.0 | -0.7
Cc1ccc(NC(=O)CN2C(=O)N/C(=C/c3cc(C)n(-c4ccc(C(=O)O)cc4)c3C)C2=O)cc1 | 3.2 | x | 52.5* | x | x | x
C=COC(=O)CSc1snc(SCC(=O)OC)c1C#N | x | 33.2* | -9.3 | 1.3 | 8.8 | -3.5
O=C(CS(=O)(=O)Cc1ccccc1)Nc1ccc(S(=O)(=O)N2CCCCCC2)cc1 | 15.5 | 1.1 | 23.6* | -1.3 | 4.3 | -27.8
Cn1nc(C(C)(C)C)cc1C(=O)Sc1cccc(Br)c1 | x | 42.7* | -3.5 | -0.7 | -1.2 | -5.6
CCOC(=O)[C@@H]1[C@H]2COc3ccc(Br)cc3[C@H]2N2C(=O)N(c3ccc(C(F)(F)F)cc3)C(=O)[C@]12C | x | x | -4.5 | -0.4 | -1.3 | -7.7
COc1ccccc1Nc1nnc(C)c(=O)[nH]1 | 1.7 | 0.4 | 0.3 | -3.5 | -4.8 | -2.9
O=C(COC(=O)c1cccnc1Cl)NC1CCCCCC1 | 2.5 | x | 0.4 | -0.1 | 1.2 | 2.7
COc1ccc(CCNC2CC(=O)N(CCc3ccccc3)C2=O)cc1 (stereo not drawn) | 8.7 | -1.6 | -2.3 | 1.9 | -0.3 | 0.6
SMILES | Mtb hypoxia inh | RecA splice inh | FadD28 FP inh | UGM FP inh | Mtb bLac sens | Rv3671c protease
CC(C)C1Nc2c(O)cc(Cl)c([N+](=O)[O-])c2C2C=CCC21 (stereo not drawn) | 20.5 | 20.1 | 24.9* | x | x | x
CCCCCCCCCCCCCCCC[n+]1ccc(C(N)=O)cc1 | 18.4 | x | 22.5* | 1.7 | 71.8 | 4.0
Cc1ccc(N2C(=O)CS/C2=C(\C(Cl)=C(Cl)Cl)[N+](=O)[O-])cc1 | 10.1 | 5.6 | -0.2 | -0.9 | -0.7 | 3.5
O=C1N/C(=N\S(=O)(=O)c2ccccc2)S/C1=C\c1cc([N+](=O)[O-])ccc1O | x | 1.6 | 19.5* | -8.2 | 6.5 | 5.7
Cc1ccc(C)c(N2CCN(S(=O)(=O)c3ccc4c(c3)NC(=O)CS4)CC2)c1 | -0.5 | 7.1 | -2.9 | 3.5 | 1.6 | -14.8
c1ccc(OCc2nnc3n2CCCCC3)cc1 | 7.4 | 1.3 | -2.9 | 0.3 | -1.5 | 1.0
COc1ccc(N2C(=O)C3C(c4ccc(OC)cc4O)NC(Cc4ccccc4)(C(=O)O)C3C2=O)cc1 (stereo not drawn) | 7.9 | -0.3 | -0.6 | -0.2 | -2.1 | 3.1
O=C(O)c1ccc([N+](=O)[O-])c2c1C(=O)c1ccccc1C2=O | 11.3 | 47.2* | -0.7 | 5.3 | -1.5 | -4.1
O=C(CSc1nnc(CNc2ccc(Cl)cc2)o1)Nc1nc2c(s1)CCCC2 | -9.2 | x | 15.2* | 1.2 | 7.9 | 5.2
C=C1CSc2nc(=O)c3c4c(sc3n21)CCCC4 | 14.2 | -1.6 | -5.2 | 3.0 | 12.2 | -10.0
CCCc1[nH]nc2c1C(C1CCCCC1)C(C#N)=C(N)O2 (stereo not drawn) | 15.6 | -5.2 | -12.9 | 0.4 | -0.1 | 2.3
Cc1[nH]nc2c1[C@@H](c1ccccc1[N+](=O)[O-])C(C#N)=C(N)O2 | 7.7 | -0.3 | -1.1 | 1.6 | 10.2 | -1.9
O=C(CCl)Nc1cn(-c2ccccc2)nc1-c1ccccc1 | x | 40.2* | -3.7 | -1.4 | 99.3 | -2.9
O=C(CCCN1C(=O)/C(=C\c2cccs2)SC1=S)Nc1ccc(C(=O)O)cc1 | 5.9 | 14.0 | -1.0 | 4.2 | 6.6 | -12.4
COc1cccc(N2C(=O)NC(=O)/C(=C/c3ccc([N+](=O)[O-])s3)C2=O)c1 | x | -1.0 | 18.3* | 4.6 | 100.0 | -31.9
CC(=O)c1ccc2c(c1)c(C#N)c1ccccc1[n+]2[O-] | 41.8* | -1.1 | -1.9 | x | x | x
Cc1cccc(NC2=CC(=NS(=O)(=O)c3cccs3)c3ccccc3C2=O)c1 | 2.1 | x | x | x | x | x
CCCc1[nH]nc2c1C(c1ccc(O)cc1OCC)C(C#N)=C(N)O2 (stereo not drawn) | x | 78.3* | -0.7 | -3.1 | -3.7 | -2.2
CN(CC(=O)Nc1nc2ccccc2s1)S(=O)(=O)c1ccc(Br)cc1 | -5.4 | -1.2 | -1.6 | 1.3 | -20.9 | -3.1
COc1ccc(CN2C(=O)C(Cc3ccccc3)Nc3ncnc(N4CCc5ccccc5C4)c32)cc1 (stereo not drawn) | x | 34.7* | x | 2.4 | 4.6 | -7.5
COC(=O)C1=CC(C(=O)OC)C2C3=C(C(=O)[C@]2(C)NC(=O)c2ccccc2)C(C)n2c(=O)n(C)c(=O)n2C3C1 (stereo partly drawn) | -3.4 | x | x | x | x | x
Cc1ccc(S(=O)(=O)c2c(N)n(CCCO)c3nc4ccccc4nc23)cc1 | 0.2 | -15.8 | -2.9 | 1.5 | -7.1 | -64.3
Cc1ccc(C2C(C#N)=C(N)Oc3n[nH]c(-c4ccccc4)c32)o1 (stereo not drawn) | x | 87.5* | 2.7 | 2.6 | 4.6 | -7.1
Cc1ccc(C)c(-c2ccc(=O)n(Cc3cccc(Br)c3)n2)c1 | 14.0 | 30.0* | -2.0 | 3.2 | 54.4 | -5.8
CCOC(=O)c1nn(-c2ccc(OC)cc2)c(=O)c2c(N)scc12 | 17.7 | 46.9* | -1.0 | -0.6 | 15.5 | -20.4
COc1ccc(N2C(=O)NC(=O)/C(=C\c3ccc([N+](=O)[O-])s3)C2=O)cc1 | 4.1 | 7.5 | 35.6* | -1.0 | x | -34.9
